The record followed here is PubChem BioAssay (NCATS).

Test [1] is described as follows: AP1 Signaling Pathway (AID 357; active means well fitted curve in either direction with a large enough effect, not every such curve was filed as active; further: on the % scale 0 is the no-effect control and ±100 the full control effect). A digest of the protocol:
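AP-1-bla ME-180 cells with beta-lactamase reporter under AP-1 response element, stimulated with EC50 EGF; compounds titrated, 5 hours at 37 degrees Celsius. CCF4 read at 460/530 nm ratio; positive and negative modulators judged by AC50.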

The target in test [2] is Cytochrome P450 1A2 (Homo sapiens) (UniProt P05177). Kind of test: p450-cyp1a2 (AID 410; calls by dose curve; further: potency means the concentration at half of the fitted maximal effect;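 on activity change, negative = inhibition: -100% = full effect of reference inhibitor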). Put shortly: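 20nM CYP1A2 with 100uM Luciferin-ME (at Km) in 100mM KPO4; compound preincubated 10 min, NADPH regeneration added, 60 min at room temperature. Luciferin quantified by luminescence after detection reagent; normalized to 57 uM furafylline.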
Test [3] can be described thus: Stat Signaling Pathway (AID 446; active means well fitted curve in either direction with a large enough effect, not every such curve was filed as active;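 further: ME-180 cervical cancer cells given 40 pM IL-6 alongside compound; SIE-controlled beta-lactamase reporter measured as 460/530 nm FRET emission ratio; on the % scale 0 is the no-effect control and ±100 the full control effect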). Put shortly: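 IL-6/STAT signaling read in ME-180 cells via an SIE beta-lactamase reporter. Stimulus was 40 pM IL-6 (its AC50) for 5 hrs, so both activation and inhibition register.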
For test [4], the target named is Glucocorticoid receptor (Homo sapiens) (UniProt P04150). Kind of test: GR-EFC Redistribution (AID 451; calls by dose curve; further: potency means the concentration at half of the fitted maximal effect). The following applies: CHO-K1 GR-EFC translocation, beta-gal luminescence, 2 h. Put shortly:
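CHO-K1 cells stably expressing nuclear-localized β-gal enzyme acceptor and GR fused C-terminally to the enzyme donor fragment; ligand-driven nuclear translocation restores β-gal by complementation. Compounds titrated up to 46 uM final, 2 h at 37 °C; luminescence read.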

Test [5] addresses Mitogen-activated protein kinase 10 (Mus musculus) (UniProt Q61831). Kind of test: JNK3 AlphaScreen Assay (AID 530; active means well fitted curve in either direction with a large enough effect, not every such curve was filed as active;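 further: kinase came from lysate of stimulated human HepG2 cells; signal reports phosphorylation of biotinylated GST-cJun 1-79 at Ser73 with 10 µM ATP; on the % scale 0 is the no-effect control and ±100 the full control effect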). Put shortly:
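Inhibitors reduce antibody binding to phosphorylated biotin-cJun, lowering AlphaScreen luminescence. Lysates from HepG2 cells pre-activated by IL-1beta plus TNF-alpha supplied JNK3; compounds were titrated.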
(In general: Alpha assays give light when donor and acceptor beads are brought close together.)

Test [6] deals with 3',5'-cyclic-AMP phosphodiesterase 4B (Homo sapiens) (UniProt Q07343). The experiment in a line: qHTS Assay for Inhibitors of PDE-IV (AID 607; active means well fitted activation curve with a large enough effect in the main read-out, with a control signal flat, not every such curve was filed as active; further: % of control where 0% means no effect). A digest of the protocol: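 Live HEK293 cells with a modified cyclic nucleotide-gated (CNG) channel report intracellular cAMP via membrane-potential dye fluorescence (ex 535/em 590 nm). Endogenous PDE-IV was targeted. Compounds were tested at up to 22.9 uM final; RO 20-1724 100 uM served as control.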
A general note: In qHTS, concentration-response curves come from the screen itself.

The target of test [7] is Cytochrome P450 3A4 (Homo sapiens) (UniProt P08684). The experiment in a line: qHTS Assay for Activators of Cytochrome P450 3A4 (AID 885). Further: nearly all actives have a fitted effect of over 65% in size. Put shortly:
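Quantitative HTS format: compounds preincubated with 20nM human CYP3A4 and Luciferin-PPXE substrate at KM, reaction started by NADPH regeneration, stopped after 60 min, luciferase luminescence read 20 min later.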

The nature of test [8]: qHTS Assay for Lipid Storage Modulators (AID 1519; calls by dose curve). The note with it: Drosophila S3 cells, BODIPY lipid droplet/cell ratio, laser cytometry, cells loaded with oleic acid; for activity change, negative = inhibition: at 57.5 µM (top of the series). A digest of the protocol:
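Cells seeded at 5,000 per well were treated with compounds over a concentration series and loaded with oleic acid (400 uM, as added). Lipid droplet fluorescence (488 nm excitation, 500-530 nm channel) was read by laser-scanning cytometry and normalized to 20 uM Triacsin C.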

The nature of test [9]: Counterscreen qHTS for small molecule stabilizers of the endoplasmic reticulum resident proteome: GLuc-NoTag assay (AID 1508627).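 Further: SH-SY5Y cells given compound then 100 nM thapsigargin to empty ER calcium; 0% = thapsigargin alone and -100% = DMSO vehicle control.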 A digest of the protocol:
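SH-SY5Y cells stably expressing constitutively secreted GLuc (no SERCaMP tag) were pre-incubated 5 h, treated with compound for 19 h, then 100 nM thapsigargin for 4 h at 37C; medium GLuc read by coelenterazine luminescence.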
(In general: A counterscreen serves to expose hits that act by an unwanted route or on another target.)

A short description of test [10]: Confirmatory qHTS for small molecule stabilizers of the endoplasmic reticulum resident proteome: Secreted ER Calcium Modulated Protein (SERCaMP) assay (AID 1508628). Further: nearly all actives have a fitted effect of over 40% in size. Further: potency means the concentration at half of the fitted maximal effect. Put shortly:
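SH-SY5Y cells stably expressing GLuc-SERCaMP, treated 16 h with compound (primary 1.53, 7.67, 38.3 uM; confirmation 11 concentrations, up to 76.6 uM), then 100 nM thapsigargin for 4 h. Secreted Gaussia luciferase in medium read by coelenterazine luminescence.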

Test [11] is described as follows: Cell Viability qHTS for small molecule stabilizers of the endoplasmic reticulum resident proteome (AID 1508629).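 Further: human SH-SY5Y neuroblastoma cells carrying the GLuc-SERCaMP reporter; compound exposure about 46 h in total before the viability read; on the % scale 0 is the no-effect control and ±100 the full control effect.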 The note with it: cell viability counter-screen, 100 nM thapsigargin for final 4 h.
Test [12] concerns the target Cytochrome P450 3A4 (Homo sapiens) (UniProt P08684). The experiment in a line: qHTS Assay for Inhibitors and Substrates of Cytochrome P450 3A4 (AID 884). Further: on the % scale 0 is the no-effect control and ±100 the full control effect; nearly all actives have a fitted effect of over 50% in size. Put shortly: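 20 nM human CYP3A4 with 25 uM Luciferin-PPXE (at KM) in 200 mM KPO4, preincubated 10 min with compound; NADPH regeneration started a 60 min RT reaction. Luciferin detected by luminescence, normalized to 57 uM ketoconazole as full inhibition.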

Test [13] is described as follows: Confirmation and Secondary Assay for Modulators of Hemoglobin Beta Chain Splicing at IVS2 654 locus (AID 910).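 Further: per-well total GFP intensity by laser scanning cytometry after 2-day treatment; % of control where 0% means no effect.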 Put shortly:
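HeLa cells stably carrying EGFP interrupted by mutant beta-globin IVS2-654 intron (CMV-driven) were treated with compound for 2 days at 37C; corrected splicing was scored as total peak GFP intensity per well (488 nm excitation, 500-520 nm emission).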

Test [14] can be described thus: Confirmation and Secondary Assay for Modulators of Hemoglobin Beta Chain Splicing at IVS2 705 locus (AID 930).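 Further: HeLa cells stably expressing the EGFP-705 splicing reporter; GFP fluorescence per well restored by corrected splicing of the IVS2-705 intron in EGFP; % of control where 0% means no effect.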 A digest of the protocol:
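Secondary splice-site specificity test uses HeLa expressing CMV-driven EGFP interrupted by IVS2-705; cells were treated 2 days at 37C with 500 nM antisense PNA as positive control.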

In test [15] the target is Calcium and integrin-binding protein 1 (Homo sapiens) (UniProt Q99828). The experiment in a line: Primary qHTS for Identification of Calcium Integrin Binding Protein 1 (CIB1) Competitor (AID 1508620). Put shortly: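 Fluorescence polarization competition: CIB1-GST (1 uM final) preincubated with compound 15 min at room temperature, then FITC-labeled alphaIIb peptide (100 nM final) added for another 15 min. Polarization read at Ex 480/Em 540.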

A short description of test [16]: Primary qHTS for small molecule stabilizers of the endoplasmic reticulum resident proteome: Secreted ER Calcium Modulated Protein (SERCaMP) assay (AID 1508630). Further: on the % scale 0 is the no-effect control and ±100 the full control effect. A digest of the protocol:
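GLuc-SERCaMP-expressing SH-SY5Y cells, pretreated 16 h with compound, are challenged with thapsigargin to empty ER calcium stores; after 4 h, coelenterazine is added directly to the medium and luminescence is imaged.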

Setting [17] is: measured here: cell count channel max response.
Where [18] appears, read: measured here: lipid channel max response.

Inconclusive results are not listed. Active and inactive are the calls of the source. Unless noted, the call rests on the fitted dose curve; in most records, active means well fitted curve in the direction sought with a large enough effect; inconclusive means small, poorly fitted or top-dose-only effect, or another doubt; inactive means no such curve, though single readings can be large; an effect the other way counts as inactive or inconclusive.

Sequence of Calcium and integrin-binding protein 1 (Homo sapiens) (Q99828 whole entry, looked up): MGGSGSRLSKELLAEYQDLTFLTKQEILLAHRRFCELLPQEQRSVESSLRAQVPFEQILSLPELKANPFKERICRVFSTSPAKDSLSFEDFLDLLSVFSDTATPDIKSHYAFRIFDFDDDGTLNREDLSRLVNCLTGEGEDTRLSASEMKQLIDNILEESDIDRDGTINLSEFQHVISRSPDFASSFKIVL
Sequence of Cytochrome P450 3A4 (Homo sapiens) (P08684 whole entry, looked up): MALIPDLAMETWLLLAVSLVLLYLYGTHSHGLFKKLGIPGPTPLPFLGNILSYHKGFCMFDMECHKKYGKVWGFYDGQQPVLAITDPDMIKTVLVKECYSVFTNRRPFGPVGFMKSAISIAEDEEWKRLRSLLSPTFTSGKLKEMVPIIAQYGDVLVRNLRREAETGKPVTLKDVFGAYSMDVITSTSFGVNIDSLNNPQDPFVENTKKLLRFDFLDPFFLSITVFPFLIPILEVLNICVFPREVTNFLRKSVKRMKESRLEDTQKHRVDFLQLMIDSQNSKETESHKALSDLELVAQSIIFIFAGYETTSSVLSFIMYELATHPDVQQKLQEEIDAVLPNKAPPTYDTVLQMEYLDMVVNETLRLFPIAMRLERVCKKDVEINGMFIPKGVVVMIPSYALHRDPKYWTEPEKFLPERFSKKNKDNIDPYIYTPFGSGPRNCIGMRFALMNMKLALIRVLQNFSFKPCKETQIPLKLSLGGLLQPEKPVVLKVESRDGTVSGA
Sequence of Cytochrome P450 1A2 (Homo sapiens) (P05177 whole entry, looked up): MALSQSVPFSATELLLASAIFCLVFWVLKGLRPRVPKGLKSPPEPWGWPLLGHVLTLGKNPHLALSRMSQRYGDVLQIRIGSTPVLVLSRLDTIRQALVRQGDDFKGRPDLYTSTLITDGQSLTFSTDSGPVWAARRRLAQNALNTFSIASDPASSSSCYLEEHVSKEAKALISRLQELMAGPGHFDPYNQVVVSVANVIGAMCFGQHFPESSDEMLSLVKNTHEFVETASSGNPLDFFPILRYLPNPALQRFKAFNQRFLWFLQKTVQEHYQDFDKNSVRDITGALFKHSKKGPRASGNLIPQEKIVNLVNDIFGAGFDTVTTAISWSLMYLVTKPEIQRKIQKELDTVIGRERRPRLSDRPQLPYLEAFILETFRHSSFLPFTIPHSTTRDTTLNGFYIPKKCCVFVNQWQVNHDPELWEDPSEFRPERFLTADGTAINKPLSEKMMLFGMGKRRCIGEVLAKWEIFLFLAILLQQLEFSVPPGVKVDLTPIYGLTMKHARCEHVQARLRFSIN
Sequence of 3',5'-cyclic-AMP phosphodiesterase 4B (Homo sapiens) (Q07343 whole entry, looked up): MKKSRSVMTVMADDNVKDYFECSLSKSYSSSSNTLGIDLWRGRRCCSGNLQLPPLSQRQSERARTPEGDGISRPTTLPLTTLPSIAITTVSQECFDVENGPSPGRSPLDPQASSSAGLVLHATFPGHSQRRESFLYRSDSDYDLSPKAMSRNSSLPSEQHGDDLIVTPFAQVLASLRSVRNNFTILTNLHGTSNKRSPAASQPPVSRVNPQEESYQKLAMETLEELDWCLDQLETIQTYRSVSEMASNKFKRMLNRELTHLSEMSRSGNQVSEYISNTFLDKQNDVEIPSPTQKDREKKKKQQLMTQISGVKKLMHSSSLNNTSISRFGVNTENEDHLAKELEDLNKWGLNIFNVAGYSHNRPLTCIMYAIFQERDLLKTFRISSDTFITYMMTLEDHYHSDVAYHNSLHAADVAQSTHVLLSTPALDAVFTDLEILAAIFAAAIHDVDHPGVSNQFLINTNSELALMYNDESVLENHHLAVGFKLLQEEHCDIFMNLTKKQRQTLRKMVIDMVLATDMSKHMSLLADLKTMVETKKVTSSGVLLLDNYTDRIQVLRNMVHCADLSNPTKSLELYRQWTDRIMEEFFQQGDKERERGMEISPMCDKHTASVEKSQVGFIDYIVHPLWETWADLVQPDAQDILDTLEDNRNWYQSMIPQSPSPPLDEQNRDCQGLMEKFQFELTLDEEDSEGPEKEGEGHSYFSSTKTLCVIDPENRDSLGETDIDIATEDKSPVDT
Sequence of Glucocorticoid receptor (Homo sapiens) (P04150 whole entry, looked up, the tested form may be a part): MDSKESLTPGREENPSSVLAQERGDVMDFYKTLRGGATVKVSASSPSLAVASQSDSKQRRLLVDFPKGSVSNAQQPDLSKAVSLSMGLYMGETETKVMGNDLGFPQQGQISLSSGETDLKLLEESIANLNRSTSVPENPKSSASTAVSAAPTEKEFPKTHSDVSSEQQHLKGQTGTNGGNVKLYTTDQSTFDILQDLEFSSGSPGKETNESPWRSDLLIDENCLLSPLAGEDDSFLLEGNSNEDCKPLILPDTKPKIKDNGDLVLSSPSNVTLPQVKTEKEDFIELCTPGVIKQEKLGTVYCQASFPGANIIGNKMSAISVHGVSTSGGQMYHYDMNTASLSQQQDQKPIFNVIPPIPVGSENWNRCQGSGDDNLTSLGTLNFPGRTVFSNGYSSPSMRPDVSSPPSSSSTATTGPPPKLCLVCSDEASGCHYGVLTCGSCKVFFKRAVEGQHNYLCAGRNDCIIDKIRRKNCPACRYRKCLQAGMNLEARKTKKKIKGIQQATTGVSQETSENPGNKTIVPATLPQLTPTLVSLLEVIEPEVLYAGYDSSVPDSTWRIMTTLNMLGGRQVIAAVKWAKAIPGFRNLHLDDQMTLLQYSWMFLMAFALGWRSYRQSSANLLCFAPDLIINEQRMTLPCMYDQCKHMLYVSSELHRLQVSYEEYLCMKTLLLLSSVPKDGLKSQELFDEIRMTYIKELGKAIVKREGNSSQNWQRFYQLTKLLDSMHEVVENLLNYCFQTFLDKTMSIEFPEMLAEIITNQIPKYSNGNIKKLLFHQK

In the case of `c1ccc(N2CC[C@@]3(CCCNC3)C2)cc1`, the outcome in test [1], in [3], in [5] and in test [9] was inactive. In addition, the values for the Potency in test [2], in [4] and in test [10] were 39.8 µM (active), > 46 µM (inactive) and 44.7 µM (active), respectively. Besides, the Potency result in [6] and in [7] was “inactive” throughout. Also, in [8], the activity change, negative = inhibition was 5.37% (inactive). Further, the max response in test [8] (setting [17]) was 5.01%; in test [8] (setting [18]), 10.7%; in test [11], 3.77% (inactive).
Turning to `CC(=O)C1=C(O)C2C3c4c[nH]c5cccc(c45)CC3C(C)(C)N2C1=O` (stereo unspecified), the Potency result in test [12], in [13] and in [14] was “inactive” throughout. Moreover, the activity change, negative = inhibition in test [8] was 8.13% (inactive). Besides, the max response was 15.9% in test [8] (setting [17]), 22.7% in test [8] (setting [18]) and -5.15% (inactive) in test [11]. Also, the molecule was called inactive in test [9].
In the case of `CC(C)C1C(=O)N2CCC[C@H]2[C@]2(O)O[C@](NC(=O)[C@@H]3C=C4c5cccc6[nH]cc(c56)C[C@H]4N(C)C3)(C(C)C)C(=O)N12` (stereo partly specified), in test [9], the outcome was inactive. Also, the Potency in test [10] is 31.6 µM (active).
With `Cc1ccc2nc(NC3=NC(c4[nH]ncc4Cl)C4=C(CCCC4=O)N3)oc2c1` (stereo unspecified), in test [15], the outcome was inactive.
As to `C[C@]12CC[C@@H](O)C[C@H]1CC[C@@H]1[C@H]2CC[C@]2(C)C(=O)CC[C@@H]12`, the result in test [16] was inactive.
As for `O=C(O)[C@@H]1CSC(c2cccnc2)N1` (stereo partly specified), the molecule was called inactive in test [9]. The Potency result in test [10] is “inactive”. In addition, the max response in test [11] is 25.6% (inactive).
For the molecule `CC(=O)O[C@@H]1C[C@@]2(C)C(c3ccoc3)C[C@H]3O[C@]32[C@]2(C)C(=O)C(O)=C3C(C)(C)C(=O)C=C[C@]3(C)C12` (stereo partly specified), in [16], the outcome was inactive.
`Cn1cc(Br)c(C2N=C(Nc3nc4ccccc4o3)NC3=C2C(=O)CCC3)n1` (stereo unspecified): the result in [15] was inactive.
Turning to `CCCc1ccc(NC(=O)c2ccc3c(c2)NC(=O)CS3)cc1`, the result in test [15] was inactive.
In the case of `C[C@@H]1O[C@@H](O[C@H]2CC[C@]3(C=O)C4CC[C@]5(C)[C@@H](C6=CC(=O)OC6)CC[C@]5(O)[C@@H]4CC[C@]3(O)C2)[C@H](O)[C@H](O)[C@H]1O` (stereo partly specified), the result in [16] was inactive.
On the same count and under the same terms, as for `COCC#CCN1CCCCC1c1cccnc1` (stereo unspecified), the entry is “inactive”.
For the molecule `c1cnc(N2CCC3(CCNCC3)CC2)nc1`, the molecule was called inactive in [1], in test [3], in [5] and in test [9]. Moreover, the Potency result in test [2], in [6], in test [7] and in test [10] was “inactive” in each case. For the same molecule, the Potency in [4] was > 46 µM (inactive). The activity change, negative = inhibition in test [8] is 5.39% (inactive). Moreover, the max response in test [8] (setting [17]) is 13.8%; in test [8] (setting [18]), 23.4%; in test [11], 1.49% (inactive).
